The structures appear in SMILES notation. Out of some 410,000 compounds screened, about 18,000 (4.4%) were called active. Not shown: some 7% with an inconclusive outcome. The sample as a whole holds a higher share of actives than the screen did. Unmarked numbers belong to inactive results. Rule as the data show it: active = activity change below about -60%; inconclusive = no clear call, values can overlap the other calls; inactive = above about -39%.
% is scaled to controls: 0 for no effect and ±100 for the full control effect.

This assay in a line: qHTS Assay for inhibitors of the human cytomegalovirus (HCMV). Particulars: HFF cells, HCMV-luciferase reporter, 72 h; at 57.5 µM; active compounds read low. In outline: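 Screen run at 2 compound doses on HFFs infected with reporter HCMV, MOI 1 PFU/cell. Luciferase activity from cell lysates at 72 h post infection gave inhibition relative to buffer-only and Salinomycin wells.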
(In general: In qHTS, concentration-response curves come from the screen itself.)
For `CCc1cccc(-n2nnc(-c3nsc(NC(=O)c4ccc(C)cc4)n3)c2C)c1`, the activity change, negative = inhibition is -39.1%.

As for `COc1ccc(CC(=O)Nc2nnc3n2CCS3)cc1OC`, the activity change, negative = inhibition was 1.77%.

For `COc1ccccc1C(=O)OCc1cc(=O)n2nc(-c3cccs3)sc2n1`, the activity change, negative = inhibition is 7.8%.

For `Cc1ccc(C)c(N2CCN(C(=O)C3CCC(CNS(=O)(=O)c4cccs4)CC3)CC2)c1` (stereo not given), the activity change, negative = inhibition is -30%.

Take `Cc1ccc(CCNC(=O)c2ccc(CS(=O)(=O)Cc3cccc(C)c3)o2)cc1`: the activity change, negative = inhibition was -17.4%.

For `COc1ccc(CCC(=O)N2CCN(S(=O)(=O)c3ccc(OC)cc3)CC2)cc1`, the activity change, negative = inhibition is -31.5%.

Consider `Cc1ccc(OCCSc2nc(-c3cccs3)nc3cc(=O)[nH]n23)cc1Cl`, for which the activity change, negative = inhibition is 22.8%.

With `Cc1ccc2nc(COc3ccc(NC(=O)COc4ccccc4F)cc3)cc(=O)n2c1`, the activity change, negative = inhibition is 20.4%.

For the compound `O=S(=O)(NCCc1nnc2ccc(SCc3ccc(Cl)cc3Cl)nn12)c1ccccc1`, the activity change, negative = inhibition is 5.81%.

In the case of `C/C(=N\NC(=S)NC1CCCCC1)c1ccc(C)o1`, the activity change, negative = inhibition is -90.6% (active).

With `Cc1cc(C)cc(NC(=O)Cn2c(=O)c3ccccc3n3nncc23)c1`, the activity change, negative = inhibition is 2.01%.

Consider `CCN1CCN(c2ccc([N+](=O)[O-])cc2C#N)CC1`, for which the activity change, negative = inhibition is -36.6%.

With `COc1ccccc1C(=O)COC(=O)COc1ccc(C#N)cc1`, the activity change, negative = inhibition was -31.6%.

Take `Cc1ccc(NC(=O)Cn2nnc3sc4c(c3c2=O)CCC(C)C4)cc1` (stereo not given): the activity change, negative = inhibition is -19.7%.

Turning to `CCCCCCn1nnc2sc(-c3ccccc3)cc2c1=O`, the activity change, negative = inhibition was 15.8%.

Turning to `Cc1ccc(Cn2c(=O)n(-c3ccc(C)cc3)c(=O)c3c2c2cc(C)ccc2n3C)cc1`, the activity change, negative = inhibition was 5.49%.

For `COc1ccc(NC(=O)CCc2nnc3n(CC(C)C)c(=O)c4ccccc4n23)cc1OC`, the activity change, negative = inhibition is -15.8%.

For `Cc1ccc2nc3c(cc(C(=O)NC4CCCCC4)c(=N)n3C(C)C)c(=O)n2c1`, the activity change, negative = inhibition is -12.2%.

For `Cn1ccc2cc(S(=O)(=O)N3CCCC(C(=O)NCc4ccccc4F)C3)ccc21` (stereo not given), the activity change, negative = inhibition was -1.65%.

Regarding `CN(C(=O)CCN1C(=O)/C(=C/c2ccccc2F)SC1=S)C1CCS(=O)(=O)C1` (stereo not given), the activity change, negative = inhibition is -63.4% (active).

On to `CCCc1nn2c(=O)cc(COC(=O)c3ccc(NC(=O)COc4ccc(F)cc4)cc3)nc2s1`, for which the activity change, negative = inhibition is -24.2%.

Turning to `Cc1ccc([C@H]2C[C@H](O)[C@@H](n3cc(COC(=O)c4ccccc4)nn3)CN2CC2CCCCC2)cc1`, the activity change, negative = inhibition is -100% (active).

As for `Cc1ccccc1CSCCNC(=O)c1ccc(Cl)c(S(=O)(=O)N2CCOCC2)c1`, the activity change, negative = inhibition is -33.1%.

For the compound `CCc1ccc(NC(=O)C2CCCN2S(=O)(=O)c2ccc3nc(-c4ccccc4)[nH]c3c2)cc1` (stereo not given), the activity change, negative = inhibition was -18.7%.

Turning to `Cc1c(C(=O)OC(C)C)sc(NC(=O)c2cccnc2)c1C#N`, the activity change, negative = inhibition is 4.66%.

With `CCc1ccccc1NC(=O)CN(C)C(=O)c1cc(C2CC2)nn1-c1ccccc1`, the activity change, negative = inhibition is -18%.

Regarding `CCC(C)(C)n1nnnc1C(c1cccs1)N1CCN(c2nc3ccccc3s2)CC1` (stereo not given), the activity change, negative = inhibition was -76.3% (active).

Take `CCCCN(C)S(=O)(=O)c1ccc(C(=O)Nc2sc3c(c2C(N)=O)CC(C)(C)NC3(C)C)cc1`: the activity change, negative = inhibition is -1.57%.

In the case of `O=C(NCc1ccco1)/C(=C/c1cccc([N+](=O)[O-])c1)NC(=O)c1ccco1`, the activity change, negative = inhibition is 20.5%.

`COc1cc(C(=O)N2CCN(C(=O)COc3cccc(C)c3)CC2)cc(OC)c1OC`: the activity change, negative = inhibition is 28.1%.

In the case of `CSc1nc(-c2ccccc2)nc(C(Cl)Cl)n1`, the activity change, negative = inhibition was -99.4% (active).

Consider `O=C(CSc1nc(C2CC2)nc2ccccc12)Nc1ccc2c(c1)OCCO2`, for which the activity change, negative = inhibition was -71.4% (active).

`Cc1ccc(C)c(N2CCN(C(=O)CCc3c(C)nc4c(c3C)c(=O)n(C)c(=O)n4C)CC2)c1`: the activity change, negative = inhibition was -21.4%.

Consider `CCOc1ccc(NC(=O)c2c(NC(=O)Cc3ccccc3)sc3c2CCCCC3)cc1`, for which the activity change, negative = inhibition is -74.7% (active).

As for `CCc1ccc(NC(=O)CSc2nc3c([nH]c4ccccc43)c(=O)n2-c2cccc(OC)c2)cc1`, the activity change, negative = inhibition is 20.7%.

Take `C/C(=N/NS(=O)(=O)c1ccccc1)c1ccc(NC(=O)C(F)(F)F)cc1`: the activity change, negative = inhibition was 0.908%.

Turning to `O=C(C1CC1)N1N=C(c2ccc(Br)cc2)CC1(O)C(F)(F)F` (stereo not given), the activity change, negative = inhibition was 10%.

As for `COc1ccc(CNC(=O)Cc2coc3ccc(C(C)C)cc23)cc1`, the activity change, negative = inhibition is -6.28%.

`O=C(CC1Sc2ccccc2NC1=O)NNc1ccc(Cl)c(Cl)c1` (stereo not given): the activity change, negative = inhibition is -35.8%.

With `COc1ccc(N2CCN(S(=O)(=O)CCNC(=O)C(c3ccccc3)c3ccccc3)CC2)cc1`, the activity change, negative = inhibition is 1.25%.

As for `COC(=O)c1c(NC(=O)c2ccc(Cl)c(Cl)c2)sc2c1CCCC2`, the activity change, negative = inhibition was 15%.

Consider `CC(CCc1ccccc1)NCC(O)c1cccc([N+](=O)[O-])c1` (stereo not given), for which the activity change, negative = inhibition is -22%.

Take `CCc1ccc(-n2nnc(-c3nc(-c4ccccc4)no3)c2C)cc1`: the activity change, negative = inhibition is 168%.

For the compound `COc1ccccc1-c1noc(CSc2nc(C)cc(=O)[nH]2)n1`, the activity change, negative = inhibition is -61.9% (active).

Take `CCCSc1ncc(Cl)c(C(=O)Nc2sc3c(c2C(=O)NCCOC)CCCC3)n1`: the activity change, negative = inhibition was -24%.

For the compound `CSc1ncc(C(=O)NCc2ccccc2Cl)c(C(F)(F)F)n1`, the activity change, negative = inhibition was -2.41%.

Consider `CCN(CCCNC(=O)Cn1ncc2c3ccccc3n(C)c2c1=O)Cc1ccccc1`, for which the activity change, negative = inhibition is -7.87%.

Regarding `CCOc1ccc(NC(=O)c2cc(C)nc3ccccc23)cc1`, the activity change, negative = inhibition was -60.4% (active).

For `O=C(CSc1cccc[n+]1[O-])NCCCc1ccccc1`, the activity change, negative = inhibition is -39.5%.

As for `CCCOc1cccc(C(=O)Nc2cccc(NC(=O)c3ccc(C(C)(C)C)cc3)c2)c1`, the activity change, negative = inhibition was 50.3%.

Take `Cc1ccc(OCCOCCOc2ccc(Br)cc2/C=N\NC(=O)c2ccncc2)cc1`: the activity change, negative = inhibition is -1.54%.

Take `Cc1ccc(Cc2nnc(SCC(=O)Nc3ccccc3C)[nH]c2=O)cc1`: the activity change, negative = inhibition was -1.67%.

`COc1ccc(NC(=O)/C(N=Nc2cccc(S(=O)(=O)Nc3ccc(SC(F)F)cc3)c2)=C(\C)O)cc1`: the activity change, negative = inhibition was -70.6% (active).

As to `CC(=O)N1c2ccc(S(=O)(=O)N3CCCC(C(=O)Nc4cccc(F)c4)C3)cc2CC1C` (stereo not given), the activity change, negative = inhibition is -31.3%.

In the case of `CCOc1ccc(NC(=O)c2cn(C3CCCCC3)c(=O)c3c2c2ccccc2n3C)cc1`, the activity change, negative = inhibition was -4.97%.

Values taken from PubChem BioAssay AID1259415 (National Center for Advancing Translational Sciences (NCATS), 2018).
